Laboratory results taken from the supplement of paper PMC11732987, “Enantioselective OTUD7B fragment discovery through chemoproteomics screening and high-throughput optimisation” (Communications Chemistry, 2025).

Assays:
Experiment in all cases: log2 ratio of Biotin-Ahx-Ub-VS probe labelling (fragment/DMSO); higher = less target engagement (more negative = stronger competition), active = hit call of the paper (q ≤ 0.05, log2 ratio ≤ -1)
Conditions in all cases: compound concentration: 200 uM; treatment time: 3 h
USP42 = target: T1, USP42 (UniProt Q9H9J4)
T1 sequence (whole entry): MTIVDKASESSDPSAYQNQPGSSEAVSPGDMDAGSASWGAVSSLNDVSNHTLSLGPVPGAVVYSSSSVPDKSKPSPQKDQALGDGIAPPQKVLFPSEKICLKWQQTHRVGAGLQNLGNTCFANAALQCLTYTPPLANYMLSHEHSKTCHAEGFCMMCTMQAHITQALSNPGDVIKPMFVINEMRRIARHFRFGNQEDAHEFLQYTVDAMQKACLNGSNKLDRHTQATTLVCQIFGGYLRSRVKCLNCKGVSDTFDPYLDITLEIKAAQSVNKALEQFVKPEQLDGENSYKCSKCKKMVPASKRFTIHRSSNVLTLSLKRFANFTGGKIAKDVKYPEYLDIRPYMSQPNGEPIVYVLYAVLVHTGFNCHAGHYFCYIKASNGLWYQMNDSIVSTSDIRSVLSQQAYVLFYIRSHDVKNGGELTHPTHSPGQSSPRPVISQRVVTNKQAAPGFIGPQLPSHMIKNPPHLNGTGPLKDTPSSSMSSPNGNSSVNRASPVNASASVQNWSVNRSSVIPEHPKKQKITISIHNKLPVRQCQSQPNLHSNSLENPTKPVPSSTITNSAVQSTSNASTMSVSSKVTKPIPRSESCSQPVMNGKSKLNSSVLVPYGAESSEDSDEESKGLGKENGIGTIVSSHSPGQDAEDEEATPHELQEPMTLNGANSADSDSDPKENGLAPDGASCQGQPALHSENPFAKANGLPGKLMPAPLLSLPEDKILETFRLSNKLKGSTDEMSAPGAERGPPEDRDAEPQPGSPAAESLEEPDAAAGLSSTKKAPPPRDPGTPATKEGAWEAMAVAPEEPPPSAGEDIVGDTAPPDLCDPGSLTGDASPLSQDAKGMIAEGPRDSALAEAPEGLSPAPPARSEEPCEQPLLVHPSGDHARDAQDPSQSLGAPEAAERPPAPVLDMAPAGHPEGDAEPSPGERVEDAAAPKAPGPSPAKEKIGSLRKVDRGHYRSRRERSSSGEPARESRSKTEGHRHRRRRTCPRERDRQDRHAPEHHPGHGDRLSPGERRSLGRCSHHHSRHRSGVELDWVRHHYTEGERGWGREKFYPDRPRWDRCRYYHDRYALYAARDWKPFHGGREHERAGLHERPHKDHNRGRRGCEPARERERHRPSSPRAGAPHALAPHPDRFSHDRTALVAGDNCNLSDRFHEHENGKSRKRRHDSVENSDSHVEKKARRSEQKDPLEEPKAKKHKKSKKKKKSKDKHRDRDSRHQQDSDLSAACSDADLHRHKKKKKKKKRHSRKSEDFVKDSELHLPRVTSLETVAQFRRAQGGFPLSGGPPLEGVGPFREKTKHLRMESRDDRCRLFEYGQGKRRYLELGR
Outline: (§1)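 In triplicate, 495 µg of HEK293T lysate per sample was incubated with fragment at 200 µM or vehicle for 3 h. Biotin-Ahx-Ub-VS was then added to 0.5 µM final for 1 h, and labelled DUBs were captured with NeutrAvidin, digested with LysC and trypsin, and measured by diaPASEF LC-MS/MS. Data are average log2 fragment/vehicle ratios by unpaired t-test from global-median-normalised Spectronaut label-free quantities, restricted to proteins with ≥2 unique peptides.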

USP46 = USP46 (UniProt P62068)
Sequence of USP46 (P62068 whole entry): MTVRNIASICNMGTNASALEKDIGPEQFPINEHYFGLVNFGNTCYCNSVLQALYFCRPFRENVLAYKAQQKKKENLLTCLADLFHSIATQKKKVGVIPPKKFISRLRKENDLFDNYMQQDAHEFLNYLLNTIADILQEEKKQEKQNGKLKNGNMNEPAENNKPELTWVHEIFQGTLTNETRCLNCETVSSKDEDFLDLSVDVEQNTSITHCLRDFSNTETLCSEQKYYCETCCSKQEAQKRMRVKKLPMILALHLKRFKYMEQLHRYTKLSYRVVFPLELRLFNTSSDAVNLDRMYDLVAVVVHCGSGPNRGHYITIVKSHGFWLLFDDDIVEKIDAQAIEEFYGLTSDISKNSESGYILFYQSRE
Outline: as §1

USP47 = target: T2, USP47 (UniProt Q96K76)
T2 sequence (whole entry): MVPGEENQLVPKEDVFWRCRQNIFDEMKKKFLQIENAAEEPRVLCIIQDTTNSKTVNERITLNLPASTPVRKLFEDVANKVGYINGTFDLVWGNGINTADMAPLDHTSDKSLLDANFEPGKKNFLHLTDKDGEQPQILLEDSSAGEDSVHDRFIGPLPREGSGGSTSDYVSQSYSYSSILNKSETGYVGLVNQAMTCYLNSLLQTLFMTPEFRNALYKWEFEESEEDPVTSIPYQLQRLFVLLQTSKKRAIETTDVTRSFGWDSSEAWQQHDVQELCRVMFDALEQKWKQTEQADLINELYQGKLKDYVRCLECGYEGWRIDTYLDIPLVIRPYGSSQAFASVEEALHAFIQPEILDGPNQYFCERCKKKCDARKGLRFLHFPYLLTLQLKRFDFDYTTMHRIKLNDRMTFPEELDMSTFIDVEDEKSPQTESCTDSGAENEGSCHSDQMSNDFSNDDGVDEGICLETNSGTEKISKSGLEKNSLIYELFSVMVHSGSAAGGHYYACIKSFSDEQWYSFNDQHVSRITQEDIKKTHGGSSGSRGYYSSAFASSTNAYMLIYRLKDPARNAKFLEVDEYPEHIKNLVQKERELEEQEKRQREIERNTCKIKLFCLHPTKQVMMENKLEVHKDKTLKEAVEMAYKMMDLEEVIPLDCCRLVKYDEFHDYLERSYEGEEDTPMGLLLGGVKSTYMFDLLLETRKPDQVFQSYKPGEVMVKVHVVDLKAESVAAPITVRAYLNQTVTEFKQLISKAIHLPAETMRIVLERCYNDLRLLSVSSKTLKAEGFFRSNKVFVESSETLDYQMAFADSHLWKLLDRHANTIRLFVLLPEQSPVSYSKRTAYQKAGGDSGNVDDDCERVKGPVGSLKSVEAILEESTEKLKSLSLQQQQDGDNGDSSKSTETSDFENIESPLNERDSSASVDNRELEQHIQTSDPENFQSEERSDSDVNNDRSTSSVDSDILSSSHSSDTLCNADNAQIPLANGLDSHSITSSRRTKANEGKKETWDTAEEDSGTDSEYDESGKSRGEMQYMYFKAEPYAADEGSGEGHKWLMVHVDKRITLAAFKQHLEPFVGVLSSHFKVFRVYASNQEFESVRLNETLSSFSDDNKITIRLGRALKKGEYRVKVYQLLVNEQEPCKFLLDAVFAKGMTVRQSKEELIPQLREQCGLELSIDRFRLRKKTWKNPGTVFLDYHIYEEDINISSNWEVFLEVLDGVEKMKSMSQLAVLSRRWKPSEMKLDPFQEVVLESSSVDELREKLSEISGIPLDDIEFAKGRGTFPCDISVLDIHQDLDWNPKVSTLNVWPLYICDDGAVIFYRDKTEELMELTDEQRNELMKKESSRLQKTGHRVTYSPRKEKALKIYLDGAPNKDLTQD
Outline: as §1

USP48 = target: T3, USP48 (UniProt Q86UV5)
T3 sequence (whole entry): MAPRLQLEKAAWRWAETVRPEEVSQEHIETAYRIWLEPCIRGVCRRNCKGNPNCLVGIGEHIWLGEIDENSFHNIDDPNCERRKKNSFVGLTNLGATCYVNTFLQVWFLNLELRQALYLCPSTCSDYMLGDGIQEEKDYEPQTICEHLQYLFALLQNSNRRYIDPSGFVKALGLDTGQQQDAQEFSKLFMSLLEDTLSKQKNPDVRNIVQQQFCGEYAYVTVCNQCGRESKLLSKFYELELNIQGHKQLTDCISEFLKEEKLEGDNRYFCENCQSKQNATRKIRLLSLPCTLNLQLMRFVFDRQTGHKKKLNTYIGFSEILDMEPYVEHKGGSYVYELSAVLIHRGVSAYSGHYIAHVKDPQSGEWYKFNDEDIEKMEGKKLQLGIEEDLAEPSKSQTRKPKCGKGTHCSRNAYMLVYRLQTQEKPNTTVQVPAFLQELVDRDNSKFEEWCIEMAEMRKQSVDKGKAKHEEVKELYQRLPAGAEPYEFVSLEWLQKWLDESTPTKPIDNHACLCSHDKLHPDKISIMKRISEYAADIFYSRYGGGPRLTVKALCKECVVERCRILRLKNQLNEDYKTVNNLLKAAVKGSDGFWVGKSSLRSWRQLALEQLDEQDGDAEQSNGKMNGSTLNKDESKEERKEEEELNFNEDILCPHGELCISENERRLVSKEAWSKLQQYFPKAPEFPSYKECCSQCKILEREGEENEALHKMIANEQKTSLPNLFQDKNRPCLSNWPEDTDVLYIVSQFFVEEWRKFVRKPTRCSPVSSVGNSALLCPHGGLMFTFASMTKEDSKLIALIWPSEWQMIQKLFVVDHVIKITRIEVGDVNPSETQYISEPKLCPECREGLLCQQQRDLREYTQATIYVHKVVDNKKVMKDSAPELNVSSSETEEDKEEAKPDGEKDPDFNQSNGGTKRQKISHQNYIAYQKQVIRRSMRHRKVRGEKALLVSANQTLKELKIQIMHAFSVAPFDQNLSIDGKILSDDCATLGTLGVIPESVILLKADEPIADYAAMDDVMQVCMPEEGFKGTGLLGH
Outline: as §1

USP5 = target: T4, USP5 (UniProt P45974)
T4 sequence (whole entry): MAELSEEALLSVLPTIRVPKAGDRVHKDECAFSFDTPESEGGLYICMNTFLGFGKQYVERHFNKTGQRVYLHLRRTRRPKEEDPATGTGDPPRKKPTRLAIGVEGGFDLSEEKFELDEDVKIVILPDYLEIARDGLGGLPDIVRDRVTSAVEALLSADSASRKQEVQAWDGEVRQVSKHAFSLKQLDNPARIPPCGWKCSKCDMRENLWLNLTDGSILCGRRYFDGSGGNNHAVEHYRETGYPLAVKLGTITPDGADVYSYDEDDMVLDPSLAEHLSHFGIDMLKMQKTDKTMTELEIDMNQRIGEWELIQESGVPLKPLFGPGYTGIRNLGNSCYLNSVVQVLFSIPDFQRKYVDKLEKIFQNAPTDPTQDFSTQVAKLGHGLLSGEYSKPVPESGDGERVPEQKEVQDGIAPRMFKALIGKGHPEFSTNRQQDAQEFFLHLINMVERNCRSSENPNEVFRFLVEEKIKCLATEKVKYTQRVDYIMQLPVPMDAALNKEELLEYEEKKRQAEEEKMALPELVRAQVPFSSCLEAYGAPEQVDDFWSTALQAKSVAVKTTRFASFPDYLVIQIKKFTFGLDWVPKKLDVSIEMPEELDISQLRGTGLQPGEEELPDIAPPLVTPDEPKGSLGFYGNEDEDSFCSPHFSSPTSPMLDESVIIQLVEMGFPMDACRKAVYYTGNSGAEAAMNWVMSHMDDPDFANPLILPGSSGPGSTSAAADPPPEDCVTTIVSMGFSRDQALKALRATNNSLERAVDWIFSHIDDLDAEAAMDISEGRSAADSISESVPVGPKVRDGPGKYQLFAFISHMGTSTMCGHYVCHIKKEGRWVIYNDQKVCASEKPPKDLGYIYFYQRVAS
Outline: as §1

USP54 = USP54 (UniProt Q70EL1)
Sequence of USP54 (Q70EL1 whole entry): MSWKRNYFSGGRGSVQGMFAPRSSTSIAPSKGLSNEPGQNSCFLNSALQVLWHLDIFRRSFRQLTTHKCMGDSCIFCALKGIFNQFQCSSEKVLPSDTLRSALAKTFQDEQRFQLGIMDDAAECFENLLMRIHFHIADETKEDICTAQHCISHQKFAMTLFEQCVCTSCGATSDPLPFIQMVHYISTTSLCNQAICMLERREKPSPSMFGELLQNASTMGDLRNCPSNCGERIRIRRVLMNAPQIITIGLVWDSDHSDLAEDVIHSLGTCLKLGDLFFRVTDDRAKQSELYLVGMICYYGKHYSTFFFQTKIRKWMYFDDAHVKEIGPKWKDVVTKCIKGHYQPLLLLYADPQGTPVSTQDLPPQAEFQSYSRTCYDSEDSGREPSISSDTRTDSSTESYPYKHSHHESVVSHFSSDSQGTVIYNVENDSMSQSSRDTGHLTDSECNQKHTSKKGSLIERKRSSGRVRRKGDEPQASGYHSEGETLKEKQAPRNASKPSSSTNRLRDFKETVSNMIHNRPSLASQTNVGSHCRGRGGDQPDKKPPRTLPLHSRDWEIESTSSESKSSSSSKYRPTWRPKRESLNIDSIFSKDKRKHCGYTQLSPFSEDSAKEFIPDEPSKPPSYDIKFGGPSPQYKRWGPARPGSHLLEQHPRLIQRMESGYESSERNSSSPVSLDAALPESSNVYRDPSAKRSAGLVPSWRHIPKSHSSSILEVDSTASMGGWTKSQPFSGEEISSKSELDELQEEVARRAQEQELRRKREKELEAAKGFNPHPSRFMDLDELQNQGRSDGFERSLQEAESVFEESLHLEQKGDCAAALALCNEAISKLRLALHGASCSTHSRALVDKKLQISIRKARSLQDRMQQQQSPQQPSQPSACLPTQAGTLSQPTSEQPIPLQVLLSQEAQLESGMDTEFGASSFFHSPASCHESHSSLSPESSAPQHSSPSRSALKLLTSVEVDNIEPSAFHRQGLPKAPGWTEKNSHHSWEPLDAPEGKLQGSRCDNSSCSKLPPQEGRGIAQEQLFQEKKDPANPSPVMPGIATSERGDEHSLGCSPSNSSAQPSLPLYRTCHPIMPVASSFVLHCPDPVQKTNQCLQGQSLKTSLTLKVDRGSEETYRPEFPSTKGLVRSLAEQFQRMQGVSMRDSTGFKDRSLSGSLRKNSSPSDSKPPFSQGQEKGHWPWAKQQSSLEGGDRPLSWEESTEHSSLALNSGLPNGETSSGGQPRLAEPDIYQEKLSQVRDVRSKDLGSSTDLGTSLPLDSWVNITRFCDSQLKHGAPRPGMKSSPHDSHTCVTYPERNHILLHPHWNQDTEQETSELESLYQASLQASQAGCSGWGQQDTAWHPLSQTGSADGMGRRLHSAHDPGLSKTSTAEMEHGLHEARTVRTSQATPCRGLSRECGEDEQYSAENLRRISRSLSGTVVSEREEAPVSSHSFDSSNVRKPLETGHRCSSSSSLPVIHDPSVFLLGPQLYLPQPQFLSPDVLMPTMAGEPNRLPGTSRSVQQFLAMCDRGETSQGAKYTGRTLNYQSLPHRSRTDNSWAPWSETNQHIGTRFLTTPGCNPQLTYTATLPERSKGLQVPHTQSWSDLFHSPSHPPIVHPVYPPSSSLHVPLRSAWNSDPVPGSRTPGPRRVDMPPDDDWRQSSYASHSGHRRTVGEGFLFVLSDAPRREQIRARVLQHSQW
Outline: as §1

USP7 = USP7 (UniProt Q93009)
Sequence of USP7 (Q93009 whole entry, looked up): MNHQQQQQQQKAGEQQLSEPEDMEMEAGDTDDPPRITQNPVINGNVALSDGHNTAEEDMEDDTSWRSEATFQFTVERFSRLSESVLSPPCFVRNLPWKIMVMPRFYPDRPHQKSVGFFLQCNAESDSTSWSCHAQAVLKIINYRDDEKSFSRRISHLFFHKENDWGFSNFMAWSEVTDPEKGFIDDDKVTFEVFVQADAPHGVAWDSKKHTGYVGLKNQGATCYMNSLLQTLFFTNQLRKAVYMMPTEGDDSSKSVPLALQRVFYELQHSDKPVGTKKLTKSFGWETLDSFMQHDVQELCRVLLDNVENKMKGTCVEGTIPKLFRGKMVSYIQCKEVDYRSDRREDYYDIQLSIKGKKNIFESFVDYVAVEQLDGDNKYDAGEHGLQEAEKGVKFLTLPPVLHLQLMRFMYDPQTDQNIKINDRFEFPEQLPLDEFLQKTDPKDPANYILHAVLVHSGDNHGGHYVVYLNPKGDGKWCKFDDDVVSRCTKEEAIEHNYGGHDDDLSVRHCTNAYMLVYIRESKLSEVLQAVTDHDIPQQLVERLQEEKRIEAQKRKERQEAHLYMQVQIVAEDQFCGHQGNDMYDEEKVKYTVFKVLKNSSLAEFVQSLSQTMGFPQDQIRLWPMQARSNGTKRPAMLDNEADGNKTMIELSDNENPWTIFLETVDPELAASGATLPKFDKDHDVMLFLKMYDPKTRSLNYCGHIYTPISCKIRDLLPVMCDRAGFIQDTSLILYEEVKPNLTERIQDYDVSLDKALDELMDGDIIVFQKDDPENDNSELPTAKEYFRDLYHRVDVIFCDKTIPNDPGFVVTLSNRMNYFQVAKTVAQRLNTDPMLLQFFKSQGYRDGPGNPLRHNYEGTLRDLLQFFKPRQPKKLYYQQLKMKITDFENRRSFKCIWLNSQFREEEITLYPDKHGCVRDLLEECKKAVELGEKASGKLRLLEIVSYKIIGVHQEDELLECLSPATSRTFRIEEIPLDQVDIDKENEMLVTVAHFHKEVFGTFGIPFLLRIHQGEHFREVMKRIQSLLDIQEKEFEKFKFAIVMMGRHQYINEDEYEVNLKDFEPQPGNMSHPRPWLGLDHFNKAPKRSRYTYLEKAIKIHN
Outline: as §1

USP8 = target: T5, USP8 (UniProt P40818)
T5 sequence (whole entry): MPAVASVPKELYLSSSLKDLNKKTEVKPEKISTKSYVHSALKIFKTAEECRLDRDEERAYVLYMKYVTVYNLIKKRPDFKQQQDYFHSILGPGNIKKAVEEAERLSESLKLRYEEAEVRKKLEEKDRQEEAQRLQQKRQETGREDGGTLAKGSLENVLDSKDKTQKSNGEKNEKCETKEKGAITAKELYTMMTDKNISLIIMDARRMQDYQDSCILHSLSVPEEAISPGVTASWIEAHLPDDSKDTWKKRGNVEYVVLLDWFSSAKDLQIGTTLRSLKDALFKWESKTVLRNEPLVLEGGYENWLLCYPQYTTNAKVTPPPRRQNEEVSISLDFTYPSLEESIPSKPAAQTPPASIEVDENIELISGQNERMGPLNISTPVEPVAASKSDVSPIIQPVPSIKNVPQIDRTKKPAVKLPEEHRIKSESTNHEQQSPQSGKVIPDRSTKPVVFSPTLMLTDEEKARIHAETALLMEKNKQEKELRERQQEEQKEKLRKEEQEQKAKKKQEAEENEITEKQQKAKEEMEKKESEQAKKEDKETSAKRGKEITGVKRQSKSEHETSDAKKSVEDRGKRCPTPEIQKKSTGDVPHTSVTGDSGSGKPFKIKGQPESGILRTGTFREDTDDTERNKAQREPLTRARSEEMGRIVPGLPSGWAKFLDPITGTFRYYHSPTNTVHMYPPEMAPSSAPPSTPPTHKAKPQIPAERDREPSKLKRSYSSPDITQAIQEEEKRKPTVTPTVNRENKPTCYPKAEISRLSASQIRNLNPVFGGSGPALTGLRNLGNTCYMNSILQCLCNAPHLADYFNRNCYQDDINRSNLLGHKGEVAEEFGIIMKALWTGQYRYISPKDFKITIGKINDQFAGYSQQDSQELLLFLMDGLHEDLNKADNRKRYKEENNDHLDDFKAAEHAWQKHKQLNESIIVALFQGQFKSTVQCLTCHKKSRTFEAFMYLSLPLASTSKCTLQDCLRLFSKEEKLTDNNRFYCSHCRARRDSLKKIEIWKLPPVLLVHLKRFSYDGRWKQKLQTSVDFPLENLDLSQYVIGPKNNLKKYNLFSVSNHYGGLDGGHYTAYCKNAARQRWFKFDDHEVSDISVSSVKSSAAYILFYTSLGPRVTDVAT
Outline: as §1

Measured: log2 ratio of Biotin-Ahx-Ub-VS probe labelling

O=C(CCl)NCC(=O)N1CCCC1
inactive: USP42 0.103 | USP46 0.0751 | USP47 0.107 | USP48 -0.00296 | USP5 0.205 | USP54 0.812 | USP7 -0.0345 | USP8 -0.434
